These results are taken from the supplement of paper PMC10498489.

Molecules are shown by their SMILES. The whole screen tested about 2,300 compounds, of which about 330 (14%) showed activity.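 How the source made its calls: active = median modified Z-score above 1.96; inactive = 1.96 or below.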 Not all results are given here.

In the assay the test system is HepG2 Srxn1-GFP reporter cells (+30 nM CDDO-Me). Description: Srxn1-GFP intensity median modified Z-score relative to plate median; higher = stronger NRF2 / oxidative stress reporter activation, active = hit call of the paper. Conditions: 10 µM; exposure time: 24h. Summed up: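 HepG2 Srxn1-GFP BAC reporter cells were seeded at 20,000 per well in 96-well plates and co-exposed for 24 h to compound at 10 μM and an NRF2 activator at 30 nM, with DMSO at ≤0.1%, in three replicate plates. Cells were fixed with formaldehyde, stained with Hoechst and imaged by confocal microscopy, and cytoplasmic GFP was measured per cell, with images holding under 100 cells discarded. The reported value is the median over replicates of each plate's modified Z-score of GFP intensity. For this score, scaling used 1.4826 × median absolute deviation.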
Consider `CCCCC(=O)O[C@]1(C(=O)CO)[C@@H](C)CC2C3CC=C4CC(=O)C=C[C@]4(C)[C@@]3(F)C(O)C[C@@]21C` (some centres not stated) [euspeclibcmpd36], for which the “Srxn1-GFP intensity median modified Z-score” value is -0.635 (inactive).
Turning to `Cc1cc(-n2c(=O)[nH]c(=O)n(C)c2=O)ccc1Oc1ccc(SC(F)(F)F)cc1` [euspeclibcmpd839], the “Srxn1-GFP intensity median modified Z-score” value was 2.22 (active).
As for `CC(CCc1ccc(O)cc1)NCC(O)c1ccc(O)cc1` (configuration not stated) [euspeclibcmpd467], the “Srxn1-GFP intensity median modified Z-score” value is 0.894 (inactive).
The result for `CN1CCN(CCCN2c3ccccc3Sc3ccc(C(F)(F)F)cc32)CC1` [euspeclibcmpd306] reads 0.328 (inactive); that for `Cc1cc(CC(C)CC(C)(C)C)n(O)c(=O)c1` (configuration not stated) [euspeclibcmpd627], 0.455 (inactive); that for `CC(C)(Oc1ccc(C(=O)c2ccc(Cl)cc2)cc1)C(=O)O` [euspeclibcmpd2188], -0.278 (inactive).
As for `COc1cc(-c2coc3cc(OC)c(OC)c(OC)c3c2=O)cc(OC)c1OC` [euspeclibcmpd1402], the figure is -0.364 (inactive); as for `COCCn1nc(C(=O)NC(C)c2cccc(Cl)c2)ccc1=O` (configuration not stated), 1.38 (inactive); as for `CCN(CC)CCOC(=O)C(Cc1cccc2ccccc12)CC1CCCO1` (configuration not stated) [euspeclibcmpd577], 3.61 (active).
Regarding `COc1[nH]cnc(=NS(=O)(=O)c2ccc(N)cc2)c1OC` [euspeclibcmpd917], the “Srxn1-GFP intensity median modified Z-score” value was -0.467 (inactive).
As for `CCC(C)n1nccc1NC(=O)C(C)N1CCSCC1` (configuration not stated), the figure is 0.365 (inactive); as for `NCCOB(c1ccccc1)c1ccccc1` [euspeclibcmpd2465], 7.48 (active).
Turning to `CC(=O)O[C@@H]1C[C@@]2(C)C(CC[C@@H]2C(C)=O)C2CC=C3CC(=O)CC[C@]3(C)C21` (some centres not stated) [euspeclibcmpd1433], the “Srxn1-GFP intensity median modified Z-score” value is 0.0291 (inactive).
The result for `CC(C)[N+](C)(CCOC(=O)C1c2ccccc2Oc2ccccc21)C(C)C` [euspeclibcmpd254] reads 0.13 (inactive); that for `CC[C@H](/C=C/C(C)C1CCC2C3CC=C4CC(=O)CC[C@]4(C)C3CC[C@]12C)C(C)C` (some centres not stated) [euspeclibcmpd1667], -0.11 (inactive).
The result for `C=C(C)[C@H]1C=CC(C(=O)O)CC1` (some centres not stated) [euspeclibcmpd1451] reads -0.188 (inactive); that for `COC(=O)C[C@H]1C2(C)CC34OC5(C)O[C@@]6([C@H](OC(C)=O)C(OC(C)=O)[C@]7(C)C(C(C(=O)C(C)C)C(=O)O[C@H]7c7ccoc7)[C@@]6(O5)[C@H](OC(C)=O)[C@@]3(O)C2OC(=O)C(C)C)[C@]14C` (some centres not stated) [euspeclibcmpd1593], 0.648 (inactive).
For `CCOc1ccc(C(=O)c2cc(O)c(OC)c(OC)c2O)cc1` [euspeclibcmpd2089], the “Srxn1-GFP intensity median modified Z-score” value is -0.551 (inactive).
As for `C=C(C)[C@@H]1CC[C@]2(C)CC[C@]3(C)[C@@H](CCC4[C@@]5(C)CC[C@H](OC(C)=O)C(C)(C)C5CC[C@]43C)C12` (some centres not stated) [euspeclibcmpd1452], the figure is -0.35 (inactive); as for `CC/C=C\C/C=C\C/C=C\C/C=C\C/C=C\CCCC(=O)OCC` [euspeclibcmpd997], 0.696 (inactive); as for `O=C1OCCN1/N=C/c1ccc([N+](=O)[O-])o1` [euspeclibcmpd134], 2.95 (active).
The result for `N=c1[nH]c(=O)[nH]cc1F` [euspeclibcmpd698] reads 1.2 (inactive).
The result for `CC(C)=CCCC1(C)C=Cc2c(O)c3c(c(CC=C(C)C)c2O1)OC12C(CC4CC1C(C)(C)OC2(C=CC(C)C(=O)O)C4O)C3=O` (configuration not stated) [euspeclibcmpd1941] reads 50.9 (active); that for `COc1ccc(-c2oc3cc(OC)c(OC)c(OC)c3c(=O)c2OC)cc1OC` [euspeclibcmpd1579], 0.934 (inactive).
For the compound `CC(=O)OCC[C@H](C)CCC=C(C)C` [euspeclibcmpd1610], the “Srxn1-GFP intensity median modified Z-score” value is 1.13 (inactive).
The result for `Cn1c(=O)c2nc[nH]c2n(C)c1=O` [euspeclibcmpd290] reads -0.062 (inactive); that for `CC1C/C=C/C=C/C=C/C=C/C(O[C@@H]2O[C@H](C)[C@@H](O)[C@H](N)[C@@H]2O)CC2OC(O)(CC(O)CC3OC3/C=C/C(=O)O1)CC(O)C2C(=O)O` (some centres not stated) [euspeclibcmpd858], -0.525 (inactive); that for `O=c1ccc2ccccc2o1` [euspeclibcmpd1076], -0.351 (inactive).
The result for `CC[C@H]1OC(=O)C[C@@H](O)[C@H](C)[C@@H](O[C@@H]2O[C@H](C)[C@@H](O[C@H]3C[C@@](C)(O)[C@@H](O)[C@H](C)O3)[C@H](N(C)C)[C@H]2O)[C@@H](CC=O)CC(C)C(=O)/C=C/C(C)=C/C1CO[C@@H]1O[C@H](C)[C@@H](O)[C@@H](OC)[C@H]1OC` (some centres not stated) [euspeclibcmpd742] reads -0.617 (inactive).
As for `CC[C@H]1OC(=O)C(C)[C@@H](O[C@H]2C[C@@](C)(OC)[C@@H](O)[C@H](C)O2)[C@H](C)[C@@H](O[C@@H]2O[C@H](C)C[C@H](N(C)C)[C@H]2O)[C@](C)(O)CC(C)C(=O)C(C)[C@@H](O)[C@]1(C)O` (some centres not stated) [euspeclibcmpd2296], the figure is -0.138 (inactive); as for `CC(C)c1c(O)ccc2c1CCC1C(C)(C)CCC[C@]21C` (some centres not stated) [euspeclibcmpd1572], 8.09 (active); as for `CC[C@H]1OC(=O)C(C)[C@@H](O[C@H]2C[C@@](C)(OC)[C@@H](O)[C@H](C)O2)[C@H](C)[C@@H](O[C@@H]2O[C@H](C)C[C@H](N(C)C)[C@H]2O)[C@](C)(O)C[C@@H](C)CN(C)[C@H](C)[C@@H](O)[C@]1(C)O` (some centres not stated) [euspeclibcmpd690], 1.41 (inactive).
Take `CC(C)(CO)C(=O)C(O)NCCC(=O)O` (configuration not stated) [euspeclibcmpd2436]: the “Srxn1-GFP intensity median modified Z-score” value is 0.216 (inactive).
With `O=c1c(-c2ccc(O)cc2)coc2cc(O)cc(O)c12` [euspeclibcmpd1252], the “Srxn1-GFP intensity median modified Z-score” value is 7.05 (active).
On to `S=c1[nH]c2ccccc2s1` [euspeclibcmpd1954], for which the “Srxn1-GFP intensity median modified Z-score” value was -0.455 (inactive).
The result for `CC1(C)C(=O)C=C[C@@]2(C)C1CC(=O)[C@]1(C)C2CC[C@@]2(C)[C@H](c3ccoc3)OC(=O)C3O[C@]321` (some centres not stated) [euspeclibcmpd1588] reads 13 (active); that for `Nc1c(Br)cc(Br)cc1CNC1CCC(O)CC1` (configuration not stated) [euspeclibcmpd1118], -0.575 (inactive); that for `CON=C(C(=O)NC1C(=O)N2C(C(=O)OC(C)OC(C)=O)=C(COC(N)=O)CSC12)c1ccco1` (configuration not stated) [euspeclibcmpd658], 0.198 (inactive).
Regarding `N=c1[nH]c(=O)c2ncn(COC(CO)CO)c2[nH]1` [euspeclibcmpd487], the “Srxn1-GFP intensity median modified Z-score” value was 0.251 (inactive).
As for `CCC(=O)OCC(=O)C1(OC(=O)CC)C(C)CC2C3C(Cl)C=C4CC(=O)C=CC4(C)C3C(O)CC21C` (configuration not stated) [euspeclibcmpd1830], the figure is -0.727 (inactive); as for `CCCCNC(=O)NS(=O)(=O)c1ccc(OC)cc1`, 1.61 (inactive).
As for `N#C/C(=C\c1ccc(SC(F)(F)F)cc1)c1nnc2n1CCCCC2`, the figure is 2.21 (active).
In the case of `CN1C(C(=O)N=c2cccc[nH]2)C(=O)c2ccccc2S1(=O)=O` (configuration not stated) [euspeclibcmpd238], the “Srxn1-GFP intensity median modified Z-score” value was -0.406 (inactive).
Turning to `COc1ccc(-c2cc(C(F)F)nn2-c2ccc(S(N)(=O)=O)cc2)cc1F` [euspeclibcmpd724], the “Srxn1-GFP intensity median modified Z-score” value was 0.694 (inactive).
The result for `CN1CCN2c3ccccc3Cc3ccccc3C2C1` (configuration not stated) [euspeclibcmpd961] reads 0.112 (inactive).
The result for `O=C(NCCCCN1CCOCC1)c1ccc(F)cc1` reads 0.352 (inactive); that for `CC(C)=CCC=C(C)C=Cc1c(C)c(O)c2ccccc2c1O` [euspeclibcmpd1484], -0.304 (inactive).
As for `Cc1onc(-c2c(Cl)cccc2Cl)c1C(=O)NC1C(=O)N2C1SC(C)(C)C2C(=O)O` (configuration not stated) [euspeclibcmpd2174], the figure is -0.262 (inactive).
On to `CON=C(C(=O)NC1C(=O)N2C(C(=O)O)=C(C[N+]3(C)CCCC3)CSC12)c1csc(=N)[nH]1` (configuration not stated) [euspeclibcmpd504], for which the “Srxn1-GFP intensity median modified Z-score” value is 35.8 (active).
The result for `CN(C)C(N)=NC(=N)N` [euspeclibcmpd874] reads -0.199 (inactive); that for `CC(=O)[C@@]1(O)CCC2C3=CC(Cl)=C4CC(=O)C5CC5[C@]4(C)C3CC[C@@]21C` (stereo partly drawn) [euspeclibcmpd1156], -0.345 (inactive); that for `CC(=O)OC=C1CSC2C(NC(=O)CSc3ccncc3)C(=O)N2C1C(=O)O` (configuration not stated) [euspeclibcmpd2110], 0.0966 (inactive).
`CC1=C(CCC(=O)O)c2cc3nc(cc4[nH]c(cc5[nH]c(cc1n2)c(C)c5C(C)O)c(C)c4C(C)O)C(C)=C3CCC(=O)O` (configuration not stated) [euspeclibcmpd1687]: the “Srxn1-GFP intensity median modified Z-score” value is 8.82 (active).
The result for `O=c1c(O)c(-c2ccc(O)c(O)c2)oc2cc(O)cc(O)c12` reads 0.376 (inactive); that for `COc1cc(O)c(C(=O)c2ccccc2)cc1O` [euspeclibcmpd1987], -0.376 (inactive); that for `CC1(C)O[C@@H]2CC3C4CC(F)=C5CC(=O)C=CC5(C)C4C(O)CC3(C)[C@]2(C(=O)CO)O1` (some centres not stated) [euspeclibcmpd414], 0.0846 (inactive).
As for `COC(=O)NN=Cc1c[n+]([O-])c2ccccc2[n+]1[O-]` [euspeclibcmpd737], the figure is 0.066 (inactive); as for `CC(=O)C1CCC2C3CC=C4C[C@@H](OC(=O)CCC(=O)O)CC[C@]4(C)C3CC[C@]12C` (some centres not stated) [euspeclibcmpd854], 1.01 (inactive).
Turning to `Cc1nc(=N)c(C[n+]2csc(CCO)c2C)c[nH]1` [euspeclibcmpd454], the “Srxn1-GFP intensity median modified Z-score” value is -0.15 (inactive).
As to `O=C(c1ccccc1Nc1cccc(C(F)(F)F)c1)N1CCC1`, the “Srxn1-GFP intensity median modified Z-score” value is 1.38 (inactive).
Regarding `Clc1ccc(CON=C(Cn2ccnc2)c2ccc(Cl)cc2Cl)c(Cl)c1` [euspeclibcmpd747], the “Srxn1-GFP intensity median modified Z-score” value is -0.564 (inactive).
As for `CCOC(=O)c1c(NC(=O)COC(=O)C(C)NC(N)=O)sc(C(C)=O)c1C` (configuration not stated), the figure is 1.26 (inactive); as for `C=C1C(=O)O[C@@H]2C[C@@]3(C)CCC[C@H](C)C3=C[C@H]12` [euspeclibcmpd1482], 10.2 (active).
As for `CC(=O)[C@@]1(O)CCC2C3CC=C4CC(=O)CC[C@]4(C)C3CC[C@@]21C` (some centres not stated) [euspeclibcmpd1279], the figure is -0.195 (inactive); as for `C=C(C)[C@@H]1CC[C@]2(CO)CC[C@]3(C)[C@H](CCC4[C@@]5(C)CC[C@H](O)C(C)(C)C5CC[C@]43C)C12` (some centres not stated) [euspeclibcmpd1538], 10.7 (active); as for `CC(C(=O)O)C1CCC2C3CC=C4CC(O)CCC4(C)C3CCC12C` (stereo not drawn) [euspeclibcmpd1985], 0.801 (inactive).
In the case of `N=c1[nH]c(=O)c2c([nH]1)=NCC(CNc1ccc(C(=O)N[C@H](CCC(=O)O)C(=O)O)cc1)N=2` (some centres not stated) [euspeclibcmpd1474], the “Srxn1-GFP intensity median modified Z-score” value was 0.016 (inactive).
